Source: PubChem BioAssay AID1456 (Vanderbilt High Throughput Screening Facility, 2008)
About 4,100 (2.2%) of roughly 190,000 compounds were called active. The full list was thinned out, with actives kept by preference. Values without a mark were called inactive.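 The calls were made as follows: active = thallium flux slope and its plate-corrected score both differing from the plate sample mean at a set confidence after two filtering rounds, in either direction; inactive = the rest.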

molecular target: Solute carrier family 12 member 5 (Homo sapiens) (UniProt Q9H2X9); experiment: modulation of human KCC2 ion transport – cell-based, HEK293 KCC2, FluoZin-2 fluorescence, MLSMR, primary screen (AID 1456); settings: KCC2 cells, thallium flux FluoZin-2 fluorescence; at 10 µM;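 also: slope of fluorescence scaled to starting intensity during 10 to 20 s after thallium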
Sequence (Q9H2X9 whole entry, looked up): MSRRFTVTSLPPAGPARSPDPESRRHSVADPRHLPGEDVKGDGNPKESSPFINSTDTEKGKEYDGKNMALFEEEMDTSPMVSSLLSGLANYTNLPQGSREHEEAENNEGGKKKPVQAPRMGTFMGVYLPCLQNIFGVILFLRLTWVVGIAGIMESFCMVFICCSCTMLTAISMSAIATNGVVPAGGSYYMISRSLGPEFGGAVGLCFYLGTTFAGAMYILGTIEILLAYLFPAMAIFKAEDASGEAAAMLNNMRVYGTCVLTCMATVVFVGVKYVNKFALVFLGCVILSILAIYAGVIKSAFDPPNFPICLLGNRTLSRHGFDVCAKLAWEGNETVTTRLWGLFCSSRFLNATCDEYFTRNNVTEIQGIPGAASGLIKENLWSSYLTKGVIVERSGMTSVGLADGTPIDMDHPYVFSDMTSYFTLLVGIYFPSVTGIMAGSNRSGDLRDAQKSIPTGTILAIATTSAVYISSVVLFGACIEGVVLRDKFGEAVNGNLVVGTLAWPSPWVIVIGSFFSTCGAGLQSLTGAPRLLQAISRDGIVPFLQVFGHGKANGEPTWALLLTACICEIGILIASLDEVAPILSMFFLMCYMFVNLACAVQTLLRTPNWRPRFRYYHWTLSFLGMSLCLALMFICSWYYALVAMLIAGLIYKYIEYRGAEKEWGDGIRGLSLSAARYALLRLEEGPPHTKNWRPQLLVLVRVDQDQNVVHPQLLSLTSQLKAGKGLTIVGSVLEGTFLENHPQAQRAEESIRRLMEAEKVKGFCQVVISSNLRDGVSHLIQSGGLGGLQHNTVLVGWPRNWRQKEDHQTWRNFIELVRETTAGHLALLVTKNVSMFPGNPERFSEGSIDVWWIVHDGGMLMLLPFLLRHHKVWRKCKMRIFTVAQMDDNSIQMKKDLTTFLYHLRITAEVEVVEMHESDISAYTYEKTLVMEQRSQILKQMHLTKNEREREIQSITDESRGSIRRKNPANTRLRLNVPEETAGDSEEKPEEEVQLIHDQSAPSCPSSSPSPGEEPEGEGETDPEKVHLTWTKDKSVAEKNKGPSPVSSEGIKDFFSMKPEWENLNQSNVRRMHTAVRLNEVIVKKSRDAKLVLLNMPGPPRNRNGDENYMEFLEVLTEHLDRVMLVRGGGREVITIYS

Row | SMILES | B-score of Tl+ flux slope (higher = more flux/activation; lower = inhibition)
1 | Nc1ncc(-c2cc3ccccc3oc2=O)s1 | -0.488
2 | Cc1ccccc1-c1n[nH]c(=S)n1/N=C/c1ccc(-c2ccccc2Br)o1 | 5.28 (active)
3 | Fc1ccc2nc(-c3ccccc3)nc(SCc3nnc(-c4ccccc4)o3)c2c1 | 41.8 (active)
4 | S=c1nccc(-c2cc(Cl)sc2Cl)[nH]1 | 7.16 (active)
5 | CC(C)c1ccc2c(c1)c(SC(C)(C)C)c(CC(C)(C)C(=O)O)n2Cc1ccc(Cl)cc1 | 6.52 (active)
6 | CCOC(=O)C1CCCN(C(=O)C2CCN(c3nnc(-n4cccc4)s3)CC2)C1 (configuration not stated) | -0.42
7 | Cc1ccc(Cl)cc1-c1ccc(/C=N/n2cnnc2)o1 | 0.473
8 | O=C(CSc1cccc2cccnc12)N/N=C/c1cccnc1 | 30.2 (active)
9 | Cc1ccc(S(=O)(=O)/N=C(/NC(=S)Nc2c(C)n(C)n(-c3ccccc3)c2=O)c2ccccc2)cc1 | -0.219
10 | O=[N+]([O-])c1ccccc1/C=N/n1c(COc2ccccc2)n[nH]c1=S | 24.3 (active)
11 | OCCCC1CCCCN1Cc1nc(Cc2ccccc2Cl)no1 (configuration not stated) | -0.7
12 | Cn1c(CCC(=O)Nc2ccccc2F)nnc1SCC(=O)Nc1ccccc1Cl | -0.846
13 | O=C1CCCCC1C(=O)c1ccccc1 (configuration not stated) | 0.304
14 | O=C(CCCn1c(SCC(=O)c2ccccc2)nc2ccccc2c1=O)NCC1CCCO1 (configuration not stated) | -0.113
15 | N#Cc1nc(Cc2cccc3ccccc23)oc1NCc1ccc2c(c1)OCO2 | -5.13 (active)
16 | CCC(CC)NC(=O)CSc1nnc(-c2c[nH]c3ccccc23)o1 | -3.08 (active)
17 | CC(C)Cc1nc(Cl)c(C#N)c2c1CCC2 | -0.778
18 | Cn1nc(C(F)(F)F)cc1C(=O)O | 1.56
19 | O=C1/C(=C/c2cccs2)SC(=S)N1C1CCS(=O)(=O)C1 (configuration not stated) | -0.225
20 | O=[N+]([O-])c1ccc(N=Cc2c(O)ccc3ccccc23)cc1 | -0.766
21 | CCC(C)Cn1c(O)cc2nn(-c3nc4ccccc4s3)c(=O)c-2c1C (configuration not stated) | 5.85 (active)
22 | O=C(NN1C(=O)C2C(C1=O)C1C=CC2C12CC2)c1ccccc1Cl (configuration not stated) | 0.716
23 | COc1ccc([N+](=O)[O-])cc1NC(=O)CCc1ccccc1 | -1.49
24 | CC1=C(C(N)=O)C(c2ccc3c(c2)OCO3)n2nc(-c3cccc(C)c3)nc2N1 (configuration not stated) | -0.546
25 | CC1(C)C=C2[C@H]3CC[C@@H]4[C@@]5(C)CCC(=O)C(C)(C)[C@@H]5CC[C@@]4(C)[C@]3(C)CC[C@@]2(C(=O)O)CC1 | 5.9 (active)

Row | SMILES | B-score of Tl+ flux slope (higher = more flux/activation; lower = inhibition)
26 | CCOC(=O)c1c(C)oc(C)c(C(=O)OCC)c1=O | -0.18
27 | O=C(NCc1ccco1)c1nc(-c2ccccc2)n(-c2ccccc2)n1 | -2.03
28 | N#Cc1ccc(C(=O)Nc2cccc3cccnc23)c(F)c1 | 0.429
29 | Cc1ccc(NS(=O)(=O)c2ccc(N/N=C/c3ccccc3OCC(=O)O)c([N+](=O)[O-])c2)c(C)c1 | -0.087
30 | COCCCNC(=O)CSc1nc2ccc(N3CCOCC3)cc2c(=O)n1CCc1ccccc1 | 2.34
31 | Cc1onc(-c2ccccc2)c1C(=O)N=C(N)c1ccc(Cl)cc1 | 1.42
32 | O=C(CSc1nnc(-c2cccs2)n1Cc1ccco1)c1ccc2c(c1)OCO2 | -2.4
33 | CCOC(=O)N/N=C/c1cccnc1 | 0.0775
34 | O=C(Nc1nnc(-c2ccccc2)o1)c1cc(-c2cccs2)nc2ccccc12 | 99.4 (active)
35 | O=C(Nc1ccc2ccccc2c1)/C(=C/c1cccc(Br)c1)NC(=O)c1ccco1 | -1.51
36 | C/C(=N\NC(=O)c1cccnc1)c1ccc(-n2ccnc2)cc1 | 0.898
37 | Cc1oc(-c2ccccc2F)nc1CS(=O)(=O)CC(=O)NCCCN(C)C1CCCCC1 | -0.282
38 | Cc1ccc(C(=O)NC(=S)Nc2ccccc2C)cc1 | 26.9 (active)
39 | Cc1onc(-c2ccc(Cl)cc2)c1-c1ccnn1S(=O)(=O)c1ccc(Cl)cc1 | 0.0713
40 | CCC(=O)NNc1cc(=O)c2c(=O)n(C)c(=O)n(C)c2[nH]1 | 1.26
41 | N#CCc1ccc(OC(=O)c2cccnc2)cc1 | 0.815
42 | Cn1c(=O)c2c(nc(NCc3ccccc3)n2CC(N)=O)n(C)c1=O | 0.178
43 | c1ccc2c(c1)OCC(c1nn3cnnc3s1)O2 (configuration not stated) | -0.604
44 | O=[N+]([O-])c1c(NCCO)cc(Sc2nc3ccccc3s2)c2nonc12 | 5.33 (active)
45 | COCc1cc(=O)[nH]c(SC)n1 | -0.453
46 | CCOC(=O)C1CCN(C(=O)Nc2ccc(C)c(Cl)c2)CC1 | 0.0935
47 | C=CCNC(=S)NNC(=O)c1cc(Cl)ccc1OC | -0.352
48 | O=C(CSc1nnc(-c2cccs2)n1-c1ccccc1)N1CCN(C(=O)c2ccco2)CC1 | 0.0437
49 | Cc1nnc(SCC(=O)N2CCc3ccccc32)n1-c1ccccc1 | 0.58
50 | [O-][N+]12CCCCC1CCCC2CO (configuration not stated) | -0.0478

Row | SMILES | B-score of Tl+ flux slope (higher = more flux/activation; lower = inhibition)
51 | N#CCSc1nc2c(c(=O)n1Cc1ccccc1)C1(CCCC1)Cc1ccccc1-2 | 1.45
52 | Cc1ccc(N2C(=O)CN=C2Nc2nc(C)cc(C)n2)cc1 | 0.73
53 | CCCCN1Cc2c(nc3cc(-c4ccccc4)[nH]n3c2=O)C1=O | -0.758
54 | CCC(C)(C)NC(=O)C(c1ccc(O)cc1)N(C(=O)Cn1nnc2ccccc21)c1ccc(NC(C)=O)cc1 (configuration not stated) | 1.51
55 | Cc1noc(C)c1C(=O)OCC(=O)N1CCN(S(=O)(=O)c2ccc3ccccc3c2)CC1 | -0.121
56 | CCn1c(CN2C(=O)CSc3ccccc32)n[nH]c1=S | 0.96
57 | CCCCn1c(=S)[nH]c2ncccc2c1=O | 49.5 (active)
58 | S=C1Nc2cc(Cl)ccc2Sc2ccccc21 | 8.4 (active)
59 | Cc1c(C(=O)NC(=S)NCc2cccnc2)oc2ccccc12 | 13.6 (active)
60 | Cc1ccc(/C=N/NC(=O)CNC(=O)COc2ccccc2)o1 | 1.42
61 | Cc1ccc(C2CC(c3cccc(C)c3)n3nc(N)nc3N2)cc1 (configuration not stated) | 1.35
62 | CCCc1c(C(=O)O)cnn1-c1ccc(Cl)cc1 | -0.00741
63 | c1ccc(Nc2n[nH]nc2-c2ccccc2)cc1 | -0.551
64 | Cc1cc2[nH]ncc2cc1NC(=S)NC(=O)c1ccccc1 | 0.179
65 | C/C=C/C(=O)Nc1ccc(N2CCN(c3ccc(C(F)(F)F)cn3)CC2)nc1 | -0.115
66 | O=C(/C=C/c1c(Cl)cccc1Cl)NCc1ccccc1 | 0.452
67 | O=C(CCCn1c(=O)[nH]c2cc(Cl)ccc2c1=O)NCCN1CCN(c2ccccc2)CC1 | -1.09
68 | O=C(NNS(=O)(=O)c1ccccc1)c1cnn(-c2ccc(Cl)cc2)c1C(F)(F)F | 0.887
69 | COc1ccc(C(=O)C2CCCN(C(=O)c3cnsn3)C2)c(C)c1 (configuration not stated) | -0.0096
70 | C=CCNC(=O)CSc1nc2scc(-c3ccco3)c2c(=O)n1CC=C | -0.677
71 | COc1ccc(-n2cnnc2SCC(=O)Nc2cccc([N+](=O)[O-])c2)cc1 | 0.774
72 | O=C(Nc1ccccc1)Nc1ccc(C(F)(F)F)cn1 | 0.765
73 | CNC(=S)N/N=C/c1ccc(N2CCOCC2)s1 | 1.59
74 | Cc1ccccc1NC(=S)Nc1cccc([N+](=O)[O-])c1 | 0.705
75 | Cc1ccc(S(=O)(=O)NC2(C(F)(F)F)NC(=O)N(CCc3ccccc3)C2=O)cc1 (configuration not stated) | -0.615

Row | SMILES | B-score of Tl+ flux slope (higher = more flux/activation; lower = inhibition)
76 | Cc1ccc(NNC(=O)C2CCC2)cc1C | 0.435
77 | O=C(Nc1nnc(C2CC2)s1)C1=NN(C2CCS(=O)(=O)C2)C(=O)CC1 (configuration not stated) | 0.0275
78 | COc1ccc(S(=O)(=O)N(CC(=O)N/N=C/c2ccccc2C(=O)O)c2ccccc2OC)cc1 | 0.515
79 | COc1ccc2[nH]c(=S)cc(C)c2c1 | 13.9 (active)
80 | CCOc1ccc(C2NC(=S)NC3=C2CCc2ccccc23)cc1 (configuration not stated) | 0.359
81 | CC(C)Cc1ccc(C(C)C(=N)N)cc1 (configuration not stated) | 0.737
82 | COc1ccc(Oc2c(Cl)cnn(-c3ccccc3)c2=O)cc1 | -3.99 (active)
83 | Cc1nnc(SC(C(=O)c2ccccc2)c2ccccc2)[nH]c1=O (configuration not stated) | -0.235
84 | COC(=O)CSc1nc(C2CC2)nc2ccccc12 | -0.171
85 | Cc1cc(C)n(-c2nc(SCC(=O)N3CCCC3)c3c4c(sc3n2)CCCC4)n1 | 0.509
86 | CN(c1ccccn1)c1ncnc2[nH]ncc12 | 0.0938
87 | Cc1nc(C(=O)N2CCCC(C(=O)c3ccc(Cl)cc3)C2)cs1 (configuration not stated) | -0.00258
88 | COc1ccc(N=Nc2ccc(O)c(P(=O)(c3ccccc3)c3ccccc3)c2)cc1 | -0.282
89 | O=C(c1ccncc1)N1CCN(c2ccc3ccccc3n2)CC1 | -0.588
90 | Cc1ccc(OC(=O)c2c(C)nn(-c3ccccc3)c2C)cc1 | 0.00646
91 | CCN(CC)CCCSc1nc2ccccc2s1 | -0.568
92 | COC(=O)c1scc(C)c1NC(=O)CSc1ccc(Cl)cc1 | -1.21
93 | CC(C)CNC(=S)NC(=O)c1ccc(Cl)cc1 | 33 (active)
94 | C/C(=N\NC(=S)Nc1ccc(C)cc1)c1cc2ccccc2o1 | 90.2 (active)
95 | COc1ccc(C(=O)NC(=S)NNC(=O)c2c(-c3ccccc3)noc2C)cc1 | 11.1 (active)
96 | Cc1nc2ccccc2n1CC(=O)N/N=C/c1cccs1 | 0.629
97 | O=C(CCSc1ccccc1)N1CCN(c2ccccc2F)CC1 | -1.46
